For 38 molecules, Inhibition results are on record in ChEMBL document CHEMBL1157539, “Thousands of chemical starting points for antimalarial lead identification” (Nature, 2010).

The Inhibition is the share of the control response that was lost under treatment. Low values mean little suppression, high ones strong suppression.

Structures are written as SMILES. “And” between values parts separate entries of the source, which are not always exact repeats. Identical values can stand only once.

For the experiment, the system named is HepG2. The experiment in a line: GSK_TCMDC: Percent inhibition of human HepG2 cell line. Test compounds present at 10uM. Type of experiment: functional.
In the case of `Cc1cc(O)cc2c(C3CCN(CC4CCC(NC(=O)/C=C/c5ccccc5Cl)CC4)CC3)c[nH]c12` (stereo not drawn), the Inhibition came out at 21%.

In turn, `O=C(/C=C/c1ccc(Cl)c(Cl)c1)NC1CCC(CN2CCC(c3c[nH]c4ccccc34)C(O)C2)CC1` (stereo not drawn) registered an Inhibition of 30%.

`Cc1[nH]c2ccccc2c1C1=CCN(CCCCC2(C)C(=O)Nc3cccc(F)c32)CC1` (stereo not drawn): the Inhibition is listed as 9%.

In the case of `Cc1cccc(N2CCN(Cc3cc(Cl)ccc3O)CC2)c1C.O=C(O)C(=O)O`, the Inhibition amounted to 0%.

In turn, `COc1ccc(CC(C)NCC(O)c2cccc(Br)c2)cc1` (stereo not drawn) showed an Inhibition of 10%.

In turn, `CO/C(=C\C=C\c1cc2cc(Cl)c(Cl)cc2[nH]1)C(=O)N[C@H]1CN2CCC1CC2` had an Inhibition of 43%.

As for `S=C(Nc1ccc2c(c1)OCCO2)NC1CCC(CN2CCC(c3c[nH]c4ccccc34)CC2)CC1` (stereo not drawn), the Inhibition is 31% and 32%.

Molecule `Brc1cnc(NC2=NCCN2)c(Br)c1.Cl` displayed an Inhibition of 0%.

`Oc1ccccc1CNCC(O)c1cc(C(F)(F)F)cc(C(F)(F)F)c1` (stereo not drawn) showed an Inhibition of 15%.

For `O=C(/C=C/c1ccc(Cl)cc1Cl)NC1CCC(CN2CCC(c3c[nH]c4ccccc34)CC2)CC1` (stereo not drawn), the Inhibition is 37%.

For `CCOC(=O)c1c(C)n(C2CCCCC2)c2cc(Br)c(O)cc12`, the Inhibition stood at 1%.

In the case of `Br.COc1ccc(CC(C)NCC(O)c2cccc(C(F)(F)F)c2)cc1F` (stereo not drawn), the Inhibition is given as 0%.

In turn, `CN(c1cc(NC(=O)c2cccs2)ccn1)C1CCN(Cc2ccccc2)CC1.O=C(O)C(F)(F)F` had an Inhibition of 0%.

In turn, `Cl.N#Cc1c(F)cc(N2CCC(NCC[C@H](N)Cc3ccc(F)c(F)c3)CC2)cc1F` came in with an Inhibition of 70%.

Consider `CC[C@H]1CN2CC[C@@H]1C[C@H]2[C@H](O)c1cc(-c2cc(Cl)cc(Cl)c2)nc2ccc(OC)cc12`, for which the Inhibition was 0%.

On to `CC[C@H]1CN2CC[C@@H]1C[C@H]2[C@H](O)c1cc(-c2ccccc2)nc2ccc(O)cc12.Cl`, for which the Inhibition worked out at 14%.

For the molecule `COC(=O)c1ccc(CC(C)NCC(O)c2cccc(Br)c2)cc1` (stereo not drawn), the Inhibition was found to be 0%.

With `Cc1cc(-c2ncc[nH]2)ccc1-c1ccc(C(=O)N2CCc3cc4c(cc32)C2(CCN(C)CC2)CO4)cc1.Cl`, the Inhibition was 32%.

With `CCCCCCCN1C2CCC1CC(CCOc1ccnc3ccc(OC)cc13)C2` (stereo not drawn), the Inhibition stood at 23%.

`Oc1ccc2[nH]cc(C3=CCN(CCc4ccccc4)CC3)c2c1` returned an Inhibition of 11%.

In turn, `CC(=O)C1(c2ccccc2)CCN(CCC2(c3ccc(Cl)c(Cl)c3)CN(C(=O)c3cccc(Cl)c3)CCO2)CC1` (stereo not drawn) showed an Inhibition of 37%.

In the case of `COc1ccc(NC(=S)NC(NC(=O)CF)C(Cl)(Cl)Cl)cc1[N+](=O)[O-]` (stereo not drawn), the Inhibition is listed as 66%.

In the case of `CN1CC=C(c2c[nH]c3ccc(Sc4ccccc4)cc23)CC1.O=C(O)/C=C/C(=O)O`, the Inhibition is on record as 36%.

Molecule `CN(C)c1cccc(CN2CC=C(c3c[nH]c4ccc(Cl)cc34)CC2)c1` registered an Inhibition of 40%.

`O=C(Nc1ccc(Cl)c(Cl)c1)N1CCC(CN2CCC(c3c[nH]c4ccccc34)CC2)CC1` had an Inhibition of 46%.

Take `CC(=O)N(Cc1ccc(-c2ccc(CNCCc3ccccc3)cc2)cc1)C1CCN(Cc2ccccc2)CC1.O=C(O)C(F)(F)F`: the Inhibition is given as 45%.

`COC(=O)c1ccc(CC(C)NCC(O)c2cccc(C(F)(F)F)c2)cc1C` (stereo not drawn): the Inhibition is recorded as 6%.

In the case of `O=C(NC1CCC(CN2CCC(c3c[nH]c4ccccc34)CC2)CC1)c1cc(-c2ccccc2Cl)oc1C(F)(F)F` (stereo not drawn), the Inhibition was determined as 24%.

With `O=C(/C=C/c1ccc(Cl)c(Cl)c1)N1CCC(CN2CCC(c3cn(CC(=O)N4CCCCC4)c4ccccc34)CC2)CC1.O=C(O)C(F)(F)F`, the Inhibition is on record as 52%.

For the molecule `CN1CC=C(C=Cc2c[nH]c3ccccc23)CC1`, the Inhibition stood at 14%.

`COCCNCc1ccc(-c2ccc(CN(C(=O)NC3CCCCC3)C3CCN(Cc4ccccc4)CC3)cc2)cc1.O=C(O)C(F)(F)F` yielded an Inhibition of 29%.

On to `COc1ccc(CC(C)NCC(O)c2cccc(Cl)c2F)cc1` (stereo not drawn), for which the Inhibition was 3%.

On to `COc1cccc(C=CC(=O)NC2CCC(CN3CCC(c4c[nH]c5ccccc45)CC3)CC2)c1OC` (stereo not drawn), for which the Inhibition came out at 37%.

In the case of `Cc1[nH]c2ccc(O)cc2c1C1CCN(CC2CCC(NC(=O)/C=C/c3ccc(Cl)c(Cl)c3)CC2)CC1` (stereo not drawn), the Inhibition was found to be 19%.

In turn, `COc1ccc(C=CC(=O)N2CCC(CN3CCC(c4c[nH]c5ccccc45)CC3)CC2)cc1OC` registered an Inhibition of 20%.

As to `CCOC(C(=O)OCC1CCCN(C)C1)(c1ccccc1)c1ccccc1` (stereo not drawn), the Inhibition was found to be 13%.

In the case of `CCCCC/C=C/C(=O)NC1CCC(CN2CCC(c3c[nH]c4ccccc34)CC2)CC1` (stereo not drawn), the Inhibition was 19%.

For `CN1CCN(c2ccc3[nH]c(-c4ccc5[nH]c(-c6ccc(O)cc6)nc5c4)nc3c2)CC1.Cl.O`, the Inhibition stood at 0%.
